Our source for the PBM binding z-score values is the supplement of paper PMC6555819.

What all share (test): PBM binding z-score (relative to random genomic background probes); higher = stronger binding; sequences stand for … in GC…GCGATTGACAGCGTAGAATGAAGG
Test [1] deals with FXR:RXRa (NR concentration 270 nM, RXRa partner concentration 90 nM). In outline: (§1)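 Antibodies against each partner of ligand-free nuclear receptor dimers (one per run) detected binding on custom Agilent 4×180K protein-binding microarrays after 1 h incubation. The double-stranded probes had 34-nt variable regions carrying direct-repeat seeds, single-nucleotide variants, half-site ablations and random human genomic background sequences. Binding z-scores, from regression-normalized fluorescence, use the random background probes as reference.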

Test [2] deals with LXRa:RXRa (NR concentration 270 nM, RXRa partner concentration 90 nM). In outline:
as §1

The subject of test [3] is LXRa homodimer (NR concentration 270 nM). In outline:
as §1

In test [4] the test system is LXRb:RXRa (NR concentration 270 nM, RXRa partner concentration 90 nM). The method, boiled down:
as §1

Test [5] deals with LXRb homodimer (NR concentration 270 nM). In outline:
as §1

Test [6] has as its system PPARa:RXRa (NR concentration 270 nM, RXRa partner concentration 90 nM). In outline:
as §1

Test [7] concerns PPARg:RXRa (NR concentration 180 nM, RXRa partner concentration 90 nM). In outline:
as §1

Test [8] concerns PPARg:RXRa 270nM:90nM, anti-RXR (NR concentration 270 nM, RXRa partner concentration 90 nM). The method, boiled down:
as §1

Test [9] deals with PPARg:RXRa 30nM:10nM, anti-RXR (NR concentration 30 nM, RXRa partner concentration 10 nM). The method, boiled down:
as §1

Test [10] relates to PPARg:RXRa 90nM:30nM, anti-RXR (NR concentration 90 nM, RXRa partner concentration 30 nM). In outline: as §1
For test [11], the system named is PPARg:RXRa DBDmut IVT, anti-RXR (DBD mutation: RXRa K156A/R161A, NR concentration 270 nM, RXRa partner concentration 90 nM). The method, boiled down: as §1
The subject of test [12] is PPARg:RXRa IVT, anti-PPARg (NR concentration 270 nM, RXRa partner concentration 90 nM). In outline:
as §1

The subject of test [13] is PPARg DBDmut:RXRa IVT, anti-PPARg (DBD mutation: PPARg1 K132A/R137A, NR concentration 270 nM, RXRa partner concentration 90 nM). In outline:
as §1

The subject of test [14] is PPARg DBDmut IVT, anti-PPARg (DBD mutation: PPARg1 K132A/R137A, NR concentration 270 nM). In outline:
as §1

Test [15] concerns PPARg homodimer (NR concentration 180 nM). The method, boiled down: as §1
Test [16] concerns PXR:RXRa (NR concentration 270 nM, RXRa partner concentration 90 nM). In outline: as §1
In test [17] the test system is PXR homodimer (NR concentration 270 nM). In outline:
as §1

In test [18] the test system is RARa:RXR (NR concentration 270 nM, RXRa partner concentration 90 nM). In outline:
as §1

Test [19] relates to RARa homodimer (NR concentration 270 nM). The method, boiled down: as §1
Test [20] deals with RARb:RXRa (NR concentration 270 nM, RXRa partner concentration 90 nM). The method, boiled down:
as §1

As for ACTATTAGTTGAGAGGAGGGCAACCGATAGGTTG, the PBM binding z-score in [1] is 0.181; in test [2], -0.0431; in test [3], 0.0481; in [4], -0.187; in [5] it was 0.248; in test [6] it was 0.335. Besides, the PBM binding z-score in [7] was 0.512; in test [8], 0.15; in test [9] it was 0.176; in test [10], 0.106; in test [11], 0.402; in [12], 0.862. For the same sequence, the PBM binding z-score in [13] turned out to be 0.559; in test [14] it was 0.202; in test [15] it was 0.333; in test [16], 0.447; in [17], 0.403; in test [18], 0.168. The values for the PBM binding z-score in [19] and in [20] were 0.97 and 0.991, respectively.
With TCGAGTAGGTTAGTCGGGGCATTCAACCAACATA, the PBM binding z-score was 0.19 in [1]; 0.112 in test [2]; 0.0145 in test [3]; 0.776 in test [4]; -0.298 in [5]; 0.929 in test [6]. The PBM binding z-score in test [7] was determined as 0.00295; in [8], 1.16; in test [9], 1.41; in test [10], 1.11; in test [11], 2.51; in [12] it was 2.16. In addition, the PBM binding z-score was -0.398 in [13]; -0.896 in test [14]; -0.069 in test [15]; 0.309 in test [16]; -0.2 in [17]; 0.545 in [18]. The figures for the PBM binding z-score in [19] and in [20] were 0.0845 and 0.517, respectively.
For the sequence TCATATAGGTAATACAGGTGAGAGTCGGCATCTA, the PBM binding z-score in test [1] came out at 0.19; in test [2] it was 0.512; in [3], 0.274; in test [4] it was 0.54; in test [5] it was 0.184; in test [6] it was 1.63. Moreover, the PBM binding z-score is 1.39 in [7]; 2.16 in test [8]; 3.62 in test [9]; 2.77 in test [10]; 3.93 in test [11]; 3.29 in test [12]. For the same sequence, the PBM binding z-score was 1.38 in test [13]; 1.56 in [14]; 0.749 in test [15]; 0.46 in test [16]; 0.623 in [17]; 0.533 in test [18]. Moreover, the PBM binding z-score in test [19] worked out at 1.42; in [20] it was 0.457.
Regarding GGAACGAGGGCATTCGATTTGATAGCATGGCGAT, the PBM binding z-score is 0.98 in [1]; 0.589 in test [2]; -0.512 in test [3]; 0.472 in [4]; -0.24 in test [5]; 1.49 in test [6]. The PBM binding z-score in [7] turned out to be 1.13; in test [8] it was 1.23; in test [9], 0.159; in test [10], 0.731; in [11], 3.33; in [12], 2.39. Besides, the PBM binding z-score in [13] was 0.437; in test [14], -0.411; in test [15], 0.257; in [16] it was 0.991; in [17], 0.161; in test [18] it was 0.538. In addition, the PBM binding z-score in test [19] was -0.351; in test [20] it was 1.96.
Turning to ACTCGGAGTACAAAGGTCAGAGCTACGCCAGTGA, the PBM binding z-score stood at 4.23 in test [1]; 4.12 in test [2]; 1.57 in test [3]; 3.56 in test [4]; 0.437 in [5]; 5.17 in test [6]. For the same sequence, the PBM binding z-score was 8.46 in test [7]; 7.54 in [8]; 7.42 in test [9]; 8.33 in test [10]; 0.771 in test [11]; 3.83 in test [12]. Also, the PBM binding z-score in test [13] is -0.013; in test [14], 0.136; in test [15], 3.32; in test [16], 4.1; in test [17] it was 0.393; in test [18], 4.96. Also, the PBM binding z-score is 2.36 in test [19] and 4.39 in [20].
For GCTTACGGGTCAAAGGTTATACCATGAATAGAAT, the PBM binding z-score in [1] is 7.48; in test [2], 5.87; in test [3] it was 0.778; in [4] it was 5.87; in test [5] it was 0.759; in test [6], 7.21. In addition, the PBM binding z-score in test [7] was 11.2; in [8], 9.29; in [9], 9.29; in test [10] it was 10.3; in test [11], 4.59; in [12] it was 6.16. Moreover, the PBM binding z-score in test [13] was determined as 1.82; in test [14], 1.93; in test [15], 2.73; in [16] it was 6.11; in test [17], 0.691; in [18], 8.2. Also, the PBM binding z-score in [19] was found to be 0.701; in test [20] it was 4.64.
With AATACAGGGTCATCGTAGGCGAGAGTACGCACAG, the PBM binding z-score in test [1] was determined as 7.5; in [2], 6.16; in test [3] it was 2.08; in [4] it was 4.6; in test [5], 1.54; in test [6], 5.94. In addition, the PBM binding z-score turned out to be 6.58 in test [7]; 6.21 in [8]; 2.48 in [9]; 4.92 in [10]; 2.84 in [11]; 4.14 in test [12]. In addition, the PBM binding z-score in test [13] stood at 3.29; in [14] it was 1.01; in test [15] it was 2.21; in test [16] it was 4.29; in test [17], 1.03; in test [18] it was 5.1. Also, the PBM binding z-score amounted to 1.25 in test [19] and 4.37 in [20].
